# From the supplement of paper PMC3724861
# Many of the other results were omitted from the sample, so hits are more common in it than they were. The hit rate among all sequences tested is not known here. Unmarked numbers belong to inactive results.
# System: T1, Caupolican (Caup) homeodomain DNA-binding domain
# T1 sequence: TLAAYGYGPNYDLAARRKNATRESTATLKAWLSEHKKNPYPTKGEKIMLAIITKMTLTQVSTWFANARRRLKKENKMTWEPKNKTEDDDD
# Assay: PBM E-score (8-mer, recovered from the published 9-mer minima) (E-score (dimensionless, -0.5 to 0.5)); Drosophila protein; higher = stronger relative binding preference, active = 0.31 or more
# Protocol: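 Protein binding microarray (PBM): in vitro transcribed/translated Caupolican (Caup) homeodomain DNA-binding domain (residues 214-303) applied at 100 nM to a universal 8-mer PBM array (Agilent AMADID 015681). The 8-mer enrichment score (E-score, range -0.5 to 0.5) was computed, and each 9-mer score is the minimum E-score of its two constituent 8-mers. The E-score is the same for a 9-mer and its reverse complement; 0.31 is the stated binding threshold.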
row,Sequence,PBM E-score
1,CGTCCGGC,-0.219
2,ATTAGAGG,-0.11
3,CCAACATA,0.211
4,AAGGCGAC,0.00668
5,GACACGTC,0.225
6,GGATGTTA,0.204
7,GACAAACC,0.0748
8,CTTCAGTC,-0.0898
9,AATGTAAA,0.323 (active)
10,GAATGTAC,0.165
11,GTGTTAGA,0.224
12,GATATTGA,0.0675
13,GAACACAC,0.217
14,CTGTAGTC,0.0608
15,GCTAACAA,0.192
16,AAGACATA,0.229
17,CAAGTTCA,0.0645
18,AATACATG,0.424 (active)
19,AAATGACG,0.171
20,ACACAATG,0.273
21,ACAAATGT,≥ 0.311 (active)
22,ATGTACAT,≥ 0.469 (active)
23,TTGTTAAA,0.23
24,CTGTTTTC,0.134
25,CGCATATA,0.107
26,ATCATCCG,0.0593

row,Sequence,PBM E-score
1,ATGTTGTA,0.431 (active)
2,GCCATGCA,-0.0297
3,CTATTCCA,0.057
4,CCTACATC,0.144
5,GGTAGCGA,-0.0452
6,ATGTTAAC,0.377 (active)
7,CATGTCGG,0.357 (active)
8,AGGCCCTG,-0.09
9,ATTAGTGA,0.107
10,CGTCAACA,0.0802
11,ACAAGCAA,0.341 (active)
12,AATTAACT,0.117
13,CCCTAGCG,-0.171
14,AAAGTACA,0.276
15,CCCTTGTA,0.337 (active)
16,ATTACAGA,0.208
17,GGTTGTTA,0.324 (active)
18,GAGCACAC,0.00424
19,ACACGGTC,0.219
20,CCTGTACG,0.0896
21,GTTTAGAA,0.121
22,AAGTGTAG,0.17
23,ACCGACTA,0.0195
24,ATGTAATA,0.383 (active)
25,ACACATGG,0.167
26,ATGTACCC,0.263

row,Sequence,PBM E-score
1,ATACAACG,0.283
2,TCAACGAA,0.0771
3,ATACATGA,0.4 (active)
4,AGAGGTAC,0.0429
5,AAACACGC,0.248
6,AGATGATG,0.0748
7,CAACGCAA,0.0313
8,CCAACACG,0.237
9,AAAGGTAC,0.12
10,GTAGTTCA,0.136
11,AAAGTTGT,0.17
12,CACAAGTG,0.111
13,ACAACCTC,0.169
14,AAAGGATA,0.105
15,CATGACAG,0.151
16,GTCGTGGA,-0.0165
17,CATTGTAG,0.0869
18,AGATCCCT,-0.128
19,GGCTTAGA,-0.112
20,AATCGTGA,0.102
21,AGTGCGGA,-0.0562
22,TACAACGA,0.267
23,ATGTTAGG,0.219
24,GACAACGA,0.179
25,ACGTGTAC,0.367 (active)
26,CTCACAAG,0.0655

row,Sequence,PBM E-score
1,CTGTATAC,0.246
2,CATGTTGG,0.285
3,CGGTGAAA,-0.001
4,AGACAGGC,-0.00368
5,CCTTGTGC,0.0734
6,GTGTATAA,0.202
7,CTATACAC,0.0914
8,CAAGTACC,0.159
9,GCACATAA,0.0651
10,GCCACCTA,-0.192
11,AGTGACAC,0.198
12,AACATGTA,≥ 0.48 (active)
13,TATGACAA,0.314 (active)
14,GGCGACAA,0.138
15,TCCATACA,0.139
16,AATCCCTA,0.0149
17,AATAGAGA,0.041
18,CTCACGAA,0.0184
19,GAGTTACA,0.215
20,AATACTCG,0.138
21,CTACTCAA,0.116
22,GCATGTAA,0.409 (active)
23,AAATTGGG,-0.0398
24,CATGTCAC,0.446 (active)
25,AGATGTAA,0.336 (active)
26,GCAGTCTA,0.0232

row,Sequence,PBM E-score
1,AAAAACAT,0.296
2,ATCCGCGG,-0.111
3,GCATGCTA,0.0372
4,CTACATTC,0.119
5,ACATGAAG,0.293
6,ACAAAAAC,0.117
7,CGCCCCCA,-0.285
8,ATGTATTG,0.344 (active)
9,AAACGTGT,0.31 (active)
10,GGTCAACA,0.159
11,ACAACAAC,0.36 (active)
12,TTATACAA,0.28
13,CATCCCTC,-0.0768
14,CTTCCAGC,-0.248
15,ATGTCAGA,0.336 (active)
16,TACAAGTA,≥ 0.407 (active)
17,ATGTATGA,0.352 (active)
18,GGTACATA,0.282
19,AGGTACAA,0.345 (active)
20,AACAACTA,≥ 0.319 (active)
21,CGCTCAGC,-0.138
22,ACGGACCC,-0.139
23,AAGCATCA,0.0394
24,CTGAAATA,0.0494
25,CCTCTACG,-0.0999
26,AACGAATG,0.00089

row,Sequence,PBM E-score
1,ACGCAATC,-0.0194
2,GCATAACA,0.255
3,CCTGTCTA,0.0989
4,TGACACAA,0.259
5,CCATGTAG,0.268
6,CCATGTGA,0.0957
7,GTAACATA,0.345 (active)
8,AACATGCA,0.392 (active)
9,AAACATAA,0.321 (active)
10,TGATTGCA,0.139
11,ACCTTGTA,0.412 (active)
12,CATGTAAG,0.395 (active)
13,AAAGTTTG,0.0257
14,AAATGCAT,0.0673
15,ATTGTACC,0.2
16,ATACGAAG,0.0288
17,ACCAGTGC,-0.019
18,ACAGTTTC,0.0345
19,AGTGCTTG,0.116
20,ATGTAGAA,0.281
21,ACATAATA,0.323 (active)
22,AAACATCC,0.258
23,ACAACTTG,0.271
24,AGTGCGCC,-0.17
25,CTGATGTC,0.212
26,GCAGCGAC,-0.118

row,Sequence,PBM E-score
1,GTGTTGTA,0.395 (active)
2,CTTGTAGC,0.271
3,ACACATGA,0.265
4,ATTGTCAA,0.183
5,ATGCGGGA,-0.0659
6,AAATGTCT,0.106
7,CCACAACA,0.142
8,ATGTCGTC,0.28
9,CAAGGACG,-0.0604
10,ACATGTGG,0.308
11,ATCACATA,0.239
12,ATGTCAGG,0.209
13,TATGTTCA,0.324 (active)
14,CGTAAAAC,-0.0282
15,AATGTTGA,0.17
16,ATTGTTTA,0.186
17,ATGAACAG,0.22
18,CCACTAGG,-0.169
19,GTTACATA,0.365 (active)
20,AAAAGTAT,0.121
21,TCACATGA,0.182
22,ATTATCGC,0.0263
23,ATACAAGC,0.316 (active)
24,ACAGCGAG,-0.0026
25,CATGTACC,0.416 (active)
26,CATTTTGA,0.0478

row,Sequence,PBM E-score
1,GCTTGTCC,0.305
2,ATTTGACC,-0.0206
3,AAATTACT,0.124
4,GGCTAAAC,-0.0281
5,ACCCAGGC,-0.17
6,GCGTACGC,-0.112
7,ACAAGACG,0.257
8,AAGACATG,0.381 (active)
9,TATTCTCA,0.0911
10,GGAGGCAC,-0.154
11,AACATGTT,0.45 (active)
12,CTATTGGA,0.00708
13,ACAACAGT,0.205
14,ACCTGTTA,0.222
15,CGGTAGGC,-0.149
16,CCCGAATC,-0.201
17,GAGCAGAC,-0.0808
18,GATGTGTA,0.252
19,AGGTCATG,0.0878
20,CTGTACAC,0.284
21,AGTGGGTC,-0.178
22,AATGTCCA,0.251
23,GACGTGAA,-0.0186
24,CCGGACGG,-0.297
25,ATGTTAAA,0.353 (active)
26,CTATTGAA,0.0499

row,Sequence,PBM E-score
1,CGATGTAA,0.276
2,ACCATAAT,0.119
3,ACGGCAGT,-0.0873
4,ACAACAAG,0.362 (active)
5,AATACATT,0.225
6,ACATATAT,0.343 (active)
7,ATCGTGTG,0.149
8,TCGCAACA,0.0932
9,AAGTAGTA,0.186
10,ATGTCATG,0.353 (active)
11,GATTACAA,0.314 (active)
12,AAGTCACA,0.0474
13,ACATAAGG,0.2
14,GCGTGTGA,0.0667
15,GTAGTAGA,0.0981
16,CGATTGAA,0.0347
17,GAATGTCC,0.145
18,AGTGCGGG,-0.187
19,TATGTCAA,≥ 0.359 (active)
20,CAAACATC,0.23
